Reference: PubChem BioAssay (NCATS)
Several values for one entry are separate records, joined by “and”; a condition that tells them apart may be missing. Equal values may be shown once. Results filed as inconclusive are left out. Values without a mark were called inactive. Calls come from the whole dose curve.

Molecular target: Bile acid receptor (Homo sapiens) (UniProt Q96RI1)
Assay: qHTS assay for small molecule agonists of farnesoid X receptor signaling (AID 588527); note: series mostly up to about 77 µM
Settings: HEK293T FXR-UAS-bla, beta-lactamase ratio, 16 h; activation: hits give high values
Text: NIH Chemical Genomics Center [NCGC] U.S. Environmental Protection Agency [EPA] National Institutes of Environmental Health Sciences [NIEHS] National Toxicology Program [NTP] NCGC Assay Overview The farnesoid-X-receptor (FXR), a nuclear hormone receptor is highly expressed in liver, intestine, kidney and adrenal cortex. Natural ligands of FXR are the bile acids (Cholic acid, Chenodeoxy cholic acid etc). It is an important regulator of diverse metabolic pathways, including the bile acid homeostasis, lipid and glucose metabolisms. FXR regulates the expression of target genes by binding either as a monomer or as a heterodimer with RXR (retinoid X receptor). As FXR regulates a large number of target genes involved in bile acid, lipoprotein and glucose metabolisms, it is a potential pharmacological target for bile acid and lipid disorders. Thus screening environmental chemicals on FXR signaling can be used for the studies focused on metabolic syndrome, hepatic and intestinal toxicity etc.
NCGC Assay Protocol Summary Using a beta-lactamase reporter-gene under control of Farnesoid X receptor (FXR) response element, a cell-based assay [GeneBLAzer FXR-UAS-bla assay developed by Invitrogen] was used to measure FXR ligands signaling. GeneBLAzer FXR-UAS-bla HEK293T cells were used with assay medium containing 10% dialyzed FBS. The assay was performed in clear bottom black Greiner 1536-well plates. Chenodeoxycholic acid and Guggulsterone were used in the screen as agonist and antagonist positive controls respectively. Library compounds were measured for their ability to stimulate the reporter gene activity. Compounds were screened in a titration series in 1536-well format. […] Data was normalized relative to Chenodeoxycholic acid control (100 uM, 100%), and DMSO only wells (basal, 0%). Concentration-response titration points for each compound were fitted to the Hill equation yielding concentrations of half-maximal stimulation (EC50) and maximal response (efficacy) values. qHTS protocol for FXR beta-lactamase assay in agonist mode [Step] [Parameter] [Value] [Description] 1. Reagent; 6 uL; 5000 cells/well 2. Incubation; 37 C for 5-7 hrs 3. Compounds; 23 nL; 0.59 nM to 92 uM 4. Controls (Chenodeoxycholic acid); 23 nL, - One column with dose response, start 200 uM, 1:2 dilutions in duplicates - Final concentrations of 100 uM and 60 uM in two columns 5. Incubation; 37 C for 16 hrs 6. Detection reagent; 1 uL of CCF4-dye 7. Incubation; RT for 2 hrs 8. Detection; Fluorescence; Envision plate reader

Bile acid receptor (Homo sapiens), sequence (Q96RI1 whole entry, looked up): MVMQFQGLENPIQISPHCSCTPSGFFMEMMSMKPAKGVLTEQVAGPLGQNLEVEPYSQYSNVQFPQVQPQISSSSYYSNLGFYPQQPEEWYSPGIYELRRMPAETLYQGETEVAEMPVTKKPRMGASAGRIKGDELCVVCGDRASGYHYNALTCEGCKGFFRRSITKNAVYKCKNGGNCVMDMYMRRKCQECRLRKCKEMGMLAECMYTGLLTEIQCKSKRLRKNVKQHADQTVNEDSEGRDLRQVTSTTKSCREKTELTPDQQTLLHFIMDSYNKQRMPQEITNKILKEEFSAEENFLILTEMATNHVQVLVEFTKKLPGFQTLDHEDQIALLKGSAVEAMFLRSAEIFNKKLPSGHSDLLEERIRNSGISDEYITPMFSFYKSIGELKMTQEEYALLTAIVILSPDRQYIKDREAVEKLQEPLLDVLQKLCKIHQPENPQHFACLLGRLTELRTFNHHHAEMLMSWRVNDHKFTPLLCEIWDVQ

**Q.** C=CC(=O)CC was tested. Which activation did it give?
**A.** 3.81%

**Q.** How did the activation turn out when C/C=C/C/C=C\CCCCCCCCOC(C)=O was run?
**A.** -4.9%

**Q.** Which activation does the source give for CCCCCCCC/C=C\CCCCCCCC(=O)O here?
**A.** -0.994% and -1.49%

**Q.** CC1CCC2CC1C2(C)C (stereo not given) was tested. Which activation did it give?
**A.** 3.3%

**Q.** Which activation does the source give for N#Cc1ccccc1 here?
**A.** -3.25%

**Q.** Cc1ccc(C(C)(C)C)c(O)c1 was tested. Which activation did it give?
**A.** -1.53%

**Q.** With C[Si](Cl)(Cl)[Si](C)(Cl)Cl as the compound, how does the activation read?
**A.** 5.31%

**Q.** For CC(=O)OC(C)C, which activation is on record?
**A.** -1.76%

**Q.** With CCOCCO as the compound, how does the activation read?
**A.** 0.436%

**Q.** How did the activation turn out when CC(=O)CC(=O)Nc1ccccc1 was run?
**A.** 0.0824% and -0.252%

**Q.** For c1ccc2cc3c(ccc4ccccc43)cc2c1, which activation is on record?
**A.** 2.13%

**Q.** Clc1ccc(-c2cc(Cl)c(Cl)cc2Cl)cc1Cl was tested. Which activation did it give?
**A.** 4.78%

**Q.** OB(O)O was tested. Which activation did it give?
**A.** 1.87% and 2.1%

**Q.** With COc1ccc(/C(=C/C(=O)N2CCOCC2)c2ccc(Cl)cc2)cc1OC as the compound, how does the activation read?
**A.** -0.563%

**Q.** How did the activation turn out when O=C(NC(=O)c1c(F)cccc1F)Nc1cc(Cl)c(OC(F)(F)C(F)C(F)(F)F)c(Cl)c1F (stereo not given) was run?
**A.** 3.38%

**Q.** Which activation does the source give for CCC(C)n1c(=O)[nH]c(C)c(Br)c1=O (stereo not given) here?
**A.** 2.99%

**Q.** For NC(=O)Nc1nc2ccccc2[nH]1, which activation is on record?
**A.** -1.18%

**Q.** CN(C)CCCCCCN(C)C was tested. Which activation did it give?
**A.** -2.62%

**Q.** Which activation does the source give for CN(C)CCCNCCCN here?
**A.** 2.54%

**Q.** With CCCCCCCCCCCCC1=C(OC(C)=O)C(=O)c2ccccc2C1=O as the compound, how does the activation read?
**A.** -0.713%

**Q.** With CCCCCCCCCCCCO as the compound, how does the activation read?
**A.** -2.63%

**Q.** For CC1=C(/C=C/C(C)=C/C=C/C(C)=C/C=O)C(C)(C)CCC1, which activation is on record?
**A.** 23.6%

**Q.** Nc1c(Cl)cc(Cl)cc1Cl was tested. Which activation did it give?
**A.** 0.611%

**Q.** For BrC/C=C/CBr, which activation is on record?
**A.** 1.2%

**Q.** For O=C(O)c1ccc(CO)o1, which activation is on record?
**A.** 0.258%

**Q.** For C=C(C)C(=O)OCCCCCC, which activation is on record?
**A.** -1.11%

**Q.** With CC(Oc1cccc(Cl)c1)C(=O)O (stereo not given) as the compound, how does the activation read?
**A.** 0.618%

**Q.** O=Cc1cccc(Br)c1 was tested. Which activation did it give?
**A.** -4.69%

**Q.** How did the activation turn out when Nc1cccc(O)c1 was run?
**A.** -1.81%

**Q.** How did the activation turn out when c1ccc2cc3ccccc3cc2c1 was run?
**A.** -1.8%

**Q.** Which activation does the source give for CC(C)Cc1c(C(=O)O)c(C(F)F)nc(C(F)(F)F)c1C1=NCCS1 here?
**A.** 0.784%

**Q.** For N#CSCSC#N, which activation is on record?
**A.** 17.3%

**Q.** How did the activation turn out when CCCCCCCN was run?
**A.** -2.09%

**Q.** How did the activation turn out when CC(=O)Nc1ccc(N=Nc2cc(C)ccc2O)cc1 was run?
**A.** 0.585%

**Q.** How did the activation turn out when C=CCCCCCCC=C was run?
**A.** -0.711%

**Q.** How did the activation turn out when O=C(O)c1ccccc1Cl was run?
**A.** 1.39%

**Q.** For CC/C=C/C/C=C/C/C=C/CCCCCCCC(=O)OCC, which activation is on record?
**A.** 1.74%

**Q.** Nc1ccccc1[N+](=O)[O-] was tested. Which activation did it give?
**A.** -3.44%

**Q.** For COc1cc(OC)nc(NC(=O)NS(=O)(=O)c2ncccc2C(F)(F)F)n1, which activation is on record?
**A.** -0.618%

**Q.** How did the activation turn out when COc1cc(OC)nc(NC(=O)NS(=O)(=O)c2cc(NC=O)ccc2C(=O)N(C)C)n1 was run?
**A.** -1.24%
